Screening results from PubChem BioAssay.
Compounds with a hit are over-represented: about 18% of the library has one in this group of screens.
TGFb SMAD3 inh – qHTS for Inhibitors of TGF-b; Potency, µM (doses to about 46.1 µM), without a hit: top-dose activity, negative = inhibition, most hits filed as inhibitors; AID 588855, 2011; HepG2 CAGA-GFP TGF-b/SMAD3 reporter, GFP fluorescence, 18 h; TGF-beta stimulated, 500 pg/mL final; actives 1.2% (n = 410,000); also: potency is read from the fitted curve at half-maximal effect; % is scaled to controls: 0 for no effect and ±100 for the full control effect; nearly all actives have a fitted effect of over 65% in size
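GFP signal (ex488/em500-530) from TGF-beta-stimulated HEPG2 CAGA-GFP cells, 500 pg/mL final, 18 h at 37 degrees C in DMEM plus 1% FBS, normalized to unstimulated and DMSO-stimulated controls.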
IL1B secr inh – qHTS for Inhibitors of Inflammasome Signaling: IL-1-beta AlphaLISA Primary Screen. THP-1 LPS/ATP IL-1B secretion, AlphaLISA, 16 h; hits give low values. activity change, % at 57.5 µM. actives 4.7% (n = 360,000). AID 743279, 2014; in the data active = activity change below about -50%; inconclusive = mostly about -30% to -49%; also: % is scaled to controls: 0 for no effect and ±100 for the full control effect
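Secreted IL-1B measured by AlphaLISA bead assay after 16 h compound exposure of THP-1 cells; compounds (final up to 57.5 uM) added 1 h before LPS (250 ng/mL) and ATP (1.25 mM) stimulation; lower signal means less secretion.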
DT40 TDP1 CPT – qHTS for Inhibitors of human tyrosyl-DNA phosphodiesterase 1 (TDP1): qHTS in cells in presence of CPT | chicken DT40 Tdp1-/-;hTDP1 cells + 20 nM CPT, ATP luminescence, 48 h | Potency, µM (titrated, usually from 46.2 µM), for the others: at the highest dose activity change, negative = growth inhibition, most hits filed as inhibitors | actives 12% (n = 420,000); also: potency is read from the fitted curve at half-maximal effect; % is scaled to controls: 0 for no effect and ±100 for the full control effect; nearly all actives have a fitted effect of over 55% in size
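Cell growth measured by CellTiter-Glo luminescence after a minimum 48 h, 37 C compound exposure with 20 nM CPT in Tdp1-knockout DT40 cells stably expressing hTDP1, seeded 400/well; qHTS titration format.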
DT40 TDP1 no CPT – qHTS for Inhibitors of human tyrosyl-DNA phosphodiesterase 1 (TDP1): qHTS in cells in absence of CPT. actives 15% (n = 420,000). Potency, µM (titrated, usually from 46.2 µM), for inactives: at the top dose activity change, negative = growth inhibition, hits mostly inhibitors. DT40 Tdp1-/- hTDP1 cells, no CPT, ATP luminescence, 48 h; also: potency is read from the fitted curve at half-maximal effect; % is scaled to controls: 0 for no effect and ±100 for the full control effect; nearly all actives have a fitted effect of over 55% in size
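A cellular qHTS used chicken DT40 cells lacking endogenous Tdp1 but carrying stably transfected human TDP1. Compounds were applied without camptothecin, and cell growth kinetics were judged by ATP-dependent luminescence after ≥48 hr.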
TDP1 inh – qHTS Assay for Inhibitors of Tyrosyl-DNA Phosphodiesterase (TDP1). Tyrosyl-DNA phosphodiesterase 1 (Homo sapiens), Q9NUW8. recombinant TDP1, AlphaScreen DNA substrate cleavage. Potency, µM (top dose mostly 130 µM), for inactives: at the highest dose activity change, negative = inhibition, actives largely listed as inhibitors. actives 0.28% (n = 350,000). AID 485290, 2010; also: potency is read from the fitted curve at half-maximal effect; % is scaled to controls: 0 for no effect and ±100 for the full control effect; nearly all actives have a fitted effect of over 40% in size
Target sequence (Q9NUW8 whole entry, looked up): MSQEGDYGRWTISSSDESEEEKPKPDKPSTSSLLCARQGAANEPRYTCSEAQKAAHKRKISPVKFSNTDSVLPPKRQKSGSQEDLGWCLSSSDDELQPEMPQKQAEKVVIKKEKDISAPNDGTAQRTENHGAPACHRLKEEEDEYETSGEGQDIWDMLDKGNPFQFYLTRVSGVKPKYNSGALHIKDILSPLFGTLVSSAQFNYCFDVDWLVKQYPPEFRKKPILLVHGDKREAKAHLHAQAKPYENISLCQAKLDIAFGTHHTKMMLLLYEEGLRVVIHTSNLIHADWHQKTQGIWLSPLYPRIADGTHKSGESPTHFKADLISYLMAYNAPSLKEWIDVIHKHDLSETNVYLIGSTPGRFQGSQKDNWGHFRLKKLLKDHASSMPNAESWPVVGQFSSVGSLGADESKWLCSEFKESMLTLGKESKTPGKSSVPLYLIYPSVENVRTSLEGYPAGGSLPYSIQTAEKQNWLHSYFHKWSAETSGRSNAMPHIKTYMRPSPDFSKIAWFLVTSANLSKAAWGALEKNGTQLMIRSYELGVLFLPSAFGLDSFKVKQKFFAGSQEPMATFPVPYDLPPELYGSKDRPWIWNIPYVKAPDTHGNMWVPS
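Here, a 5' biotin and 3' phosphotyrosine-FITC DNA oligonucleotide reports Tdp1 activity: intact substrate bridges AlphaScreen beads, while cleavage leaves a 3' phosphate and drops signal. All incubations at room temperature.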
HepG2 tox – qHTS for Inhibitors of TGF-b: Cytotox Counterscreen. HepG2 CAGA-GFP viability, ATP luminescence, 18 h. Potency, µM (top dose mostly 46.1 µM), for the others: top-dose activity change, negative = cytotoxicity, actives largely listed as cytotoxic. actives 0.76% (n = 410,000). AID 588856, 2011; also: potency is read from the fitted curve at half-maximal effect
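CellTiter-Glo luminescence gave cytotoxicity after 18 hours at 37 degrees C. The cells were HepG2 CAGA-GFP in 1% FBS DMEM, stimulated with 500 pg/mL TGF-beta after compound addition. %Activity was normalised to no-cell wells (complete cell-killing) and DMSO (no toxicity), and curves were fitted and classified.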
An asterisk follows results filed as active; [ ] = remark or other dose. Unless noted, calls follow the shape of the dose curve; as a rule, active = well fitted curve in the direction sought with a large enough effect; inconclusive = small, poorly fitted or top-dose-only effect, or another doubt; inactive = no such curve, though single readings can be large; an effect the other way counts as inactive or inconclusive.

What do the screens show for `Cc1noc(C)c1CSc1nnnn1-c1ccc(Cl)cc1`?
TGFb SMAD3 inh: -18%; IL1B secr inh: -17; DT40 TDP1 CPT: inconclusive; DT40 TDP1 no CPT: 15µM*; TDP1 inh: 6%; HepG2 tox: -39%

How did CN1C(=O)CC2(C=CC(=O)C=C2OC(=O)c2ccccc2)c2ccccc21 (centres undefined) do in these assays?
TGFb SMAD3 inh: -19%; TDP1 inh: 4%; HepG2 tox: -3%

What do the screens show for `Cc1ccc(S(=O)(=O)N2CCN(C(=O)CNC(=O)c3sc4ccccc4c3Cl)CC2)cc1`?
TGFb SMAD3 inh: -6%; IL1B secr inh: -9; DT40 TDP1 CPT: 0%; DT40 TDP1 no CPT: -18%; HepG2 tox: -3%

What do the screens show for `Cn1nnnc1SCC1=C(C(=O)O)N2C(=O)[C@@H](NC(=O)[C@@H](O)c3ccccc3)[C@@H]2SC1`?
TDP1 inh: 9%[21 µM]

What do the screens show for `COc1ccccc1N1CCN(CCCCOc2cccc3ccccc23)CC1`?
TGFb SMAD3 inh: -10%; IL1B secr inh: -57*; DT40 TDP1 CPT: 18µM*; DT40 TDP1 no CPT: 9.2µM*; TDP1 inh: 11%; HepG2 tox: -22%

How did CCCn1c(=O)sc2cc(NC(=O)c3ccccc3Cl)ccc21 do in these assays?
TGFb SMAD3 inh: inconclusive; DT40 TDP1 CPT: 21µM*; DT40 TDP1 no CPT: inconclusive; TDP1 inh: 2%; HepG2 tox: -20%

What do the screens show for `C/C(=N\NC(=O)c1ccc(-c2ccccc2)cc1)c1cccc(N)c1`?
TGFb SMAD3 inh: -4%; IL1B secr inh: 0; DT40 TDP1 CPT: 13%; DT40 TDP1 no CPT: -9%; TDP1 inh: 1%; HepG2 tox: -20%

What do the screens show for `CN(C)CCCn1c(=O)n(CCc2ccccc2)c(=O)c2c3c(sc21)CCCCC3`?
TGFb SMAD3 inh: 13%; IL1B secr inh: inconclusive; DT40 TDP1 CPT: inconclusive; DT40 TDP1 no CPT: 23µM*; TDP1 inh: 6%; HepG2 tox: -8%

How did Cc1ccc(S(=O)(=O)N(Cc2ccccc2)c2ccccc2C(=O)Nc2ccccc2C(=O)NCc2ccco2)cc1 do in these assays?
TGFb SMAD3 inh: -14%; IL1B secr inh: -9; DT40 TDP1 CPT: 23µM*; DT40 TDP1 no CPT: inconclusive; TDP1 inh: 0%; HepG2 tox: 0%

What do the screens show for `Cc1ccc(-n2c(-c3cccc(C)c3)nc3c(cnn3-c3ccccc3)c2=O)cc1`?
TGFb SMAD3 inh: -19%; DT40 TDP1 CPT: inconclusive; DT40 TDP1 no CPT: inconclusive; TDP1 inh: 0%[2.28 µM]; HepG2 tox: 2%

How did COc1ccccc1CN1CCC2(CC1)CCN(S(=O)(=O)c1ccccc1)CC2 do in these assays?
DT40 TDP1 CPT: 0%; DT40 TDP1 no CPT: inconclusive

What do the screens show for `O=C(O)[C@H](CC(=O)N1C[C@H]2CCCC[C@H]2C1)Cc1ccccc1`?
DT40 TDP1 CPT: 14%; DT40 TDP1 no CPT: -1%

Results for COc1ccc(-c2cnc3c(NC(C)=O)cc(-c4cccc(C(=O)NCCO)c4)cn23)cc1OC ?
TGFb SMAD3 inh: 7%; IL1B secr inh: -55*; DT40 TDP1 CPT: 21µM*; DT40 TDP1 no CPT: 21µM*; HepG2 tox: -3%

How did CCNc1nc(NC(C)C)nc(NS(=O)(=O)c2ccc(C)cc2)n1 do in these assays?
TGFb SMAD3 inh: 0%; IL1B secr inh: 4; DT40 TDP1 CPT: -8%; DT40 TDP1 no CPT: -23%; HepG2 tox: -4%
